# Source: PubChem BioAssay AID435019 (Southern Research Specialized Biocontainment Screening …, 2010)
# The campaign covered roughly 2,300 compounds. About 1,200 (52%) were called active. So high a share suggests a set chosen from earlier hits. The list shows a part of the results. Results with a measured potency or affinity are listed apart. Values without a mark were called inactive. How the calls were made is not given here.
# Experiment: mammalian cell cytotoxicity, dose response, cytotoxicity control for M. tuberculosis inhibitor project (AID 435019);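 further: 0% = background wells and 100% = vehicle-treated cells; lower values mean fewer viable cells so more cytotoxicity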
# Conditions: cytotoxicity counter-screen; series mostly up to 40 µM; viability: at the top concentration
row,SMILES,viability
1,CCOC(=O)CSc1nsc(SCC(=O)OCC)c1C#N,96.2%
2,CCOc1ccc(N=c2scc(-c3ccccc3)n2CCO)cc1,96%
3,Oc1ccc2cc(Br)ccc2c1CN1CCCC1,84.9%
4,CSc1cc(-c2ccncc2)nc(-c2ccc(Cl)cc2)c1,84.4%
5,Cc1ccnc(NC(=O)CCc2c[nH]c3ccccc23)c1,82.8%
6,Cn1ccc(=Nc2ccc(NC(=O)c3ccc(N=c4ccn(C)c5ccc([N+](=O)[O-])cc45)cc3)cc2)cc1,90.8%
7,COc1ccc(-c2nnc(SCC(=O)N3CCc4ccccc4C3)o2)cc1,85.6%
8,CCOC(=O)C1CCCN(c2ncnc3c2cnn3-c2ccc(OC)cc2)C1 (stereo not given),98.5%
9,CCOC(=O)N1CCN=C1SCc1ccc(C(F)(F)F)cc1,94.8%
10,COc1ccc(-c2nnc(NC(=O)c3ccc([N+](=O)[O-])o3)o2)c(OC)c1,82.6%
11,O=[N+]([O-])c1ccc(-n2cnc3ccccc32)c([N+](=O)[O-])c1,95%
12,Cc1ccc(S(=O)(=O)N(C)c2ccc(OCC(=O)OCc3ccc(C#N)cc3)cc2)cc1,95.1%
13,CC(/C=C/c1ccccc1)=N\NC(N)=S,93.2%
14,CC1CCC/C(=N\NC(=S)Nc2ccccc2)C1 (stereo not given),88.5%
15,O=C(OCCN1C(=O)c2ccccc2C1=O)c1cc2ccccc2o1,99.3%
16,Cc1ccnc(N2CCC(C(=O)Nc3cccc(C(F)(F)F)c3)CC2)n1,84.4%
17,CCN(CC)S(=O)(=O)c1ccc(/C=C/C(=O)OCC#N)cc1,91.9%
18,CCOC(=O)NNc1ccccc1,101%
19,CCOC(=O)c1c(/N=C/N(C)C)sc(/C=N/Nc2ccccc2)c1-c1ccccc1Cl,83.2%
20,COC(=O)C1C2c3ccccc3OC1(C)N=c1s/c(=C/c3cnn(C)c3C)c(=O)n12 (stereo not given),96.6%
21,CCc1cc2c(=O)c(-c3cnn(-c4ccccc4)c3)c(C)oc2c(CN2CCCCC2)c1O,93.9%
22,CC(NC(=O)c1ccccc1Br)C1CC2CCC1C2 (stereo not given),91.3%

row,SMILES,viability
1,O=C(OCc1nc2ccccc2s1)c1ccc(Br)o1,93%
2,Cc1cc(/C=C/C(=O)O)c(C)n1-c1ccc(Cl)cc1,95.7%
3,CNc1cccccc1=S,90.6%
4,NC(=O)CSc1nnc(COc2ccc3ccccc3c2)o1,92.6%
5,COc1ccc2c(c1)CCc1c(C(=O)Nc3c(C)n(C)n(-c4ccccc4)c3=O)noc1-2,91.4%
6,Cc1c(O)c(=O)n(-c2ccccc2)n1C,99.9%
7,CC(C)(C)c1ccc(C(=O)CSc2n[nH]c(=O)[nH]c2=O)cc1,90.6%
8,Cc1ccccc1Cn1ccc(=NCc2ccccc2)cc1,94.5%
9,CC(=O)n1cc(/C=C2/N=C(c3ccccc3)OC2=O)c2ccccc21,87.7%
10,O=C(CN1CCCCC1)Nc1nnc(-c2ccc([N+](=O)[O-])cc2)s1,84.5%
11,Cc1ccc(NC(=O)Cc2ccc(-c3ccccc3)cc2)nc1,92.4%
12,CSc1cccc(NC(=O)CCS(=O)(=O)c2cccc3nonc23)c1,92.1%
13,COC(=O)c1ccc(-n2cnc3ccccc32)nc1,85%
14,COc1ccc(N2CCN(C(=O)c3ccc(CNc4c(N5CCOCC5)c(=O)c4=O)cc3)CC2)cc1,94.8%
15,CN(C)c1ccc(/C=C2\N=C(C(C)(C)C)OC2=O)cc1,92%
16,CCC(C)N1CCC2(CC1)N=c1c(c3c4c5c(C)c(O)c3c(O)c1=NC(=O)C(C)=CC=C[C@H](C)[C@H](O)[C@@H](C)[C@@H](O)[C@@H](C)[C@H](OC(C)=O)[C@H](C)[C@@H](OC)C=CO[C@@](C)(O5)C4=O)N2 (stereo not given in full),85.8%
17,Cc1c2c(nc3ccccc13)CCC(C)C2 (stereo not given),90.5%
18,O=C1C(c2ccccc2)=[N+]([O-])c2ccccc21,88.2%
19,COc1ccc(NC(=O)CSC2CCCCC2)cc1,105%
20,COc1ccc(C2CC(=O)c3cnc(Nc4cc(C)cc(C)c4)nc3C2)cc1 (stereo not given),89.3%
21,O=C(N/N=C/c1c(F)c(F)c(F)c(F)c1F)c1cccc(S(=O)(=O)N2CCOCC2)c1,84.2%
22,COc1ccc(NC(=O)c2oc3ccc(S(=O)(=O)N4CCOCC4)cc3c2C)cc1,98.4%

row,SMILES,viability
1,COc1cc2cc(C(c3nnnn3C(C)(C)C)N3CCc4ccccc43)c(=O)[nH]c2cc1OC (stereo not given),87.3%
2,COc1ccc(C2=NC(=O)/C(=C\c3cc(OC)c(OC)c(OC)c3)O2)cc1,97.4%
3,CCCCOC(=O)c1ccc(NC(=S)NC(=O)c2c(Br)c(C)nn2C)cc1,100%
4,CN(CCO)c1cc(Sc2nc3ccccc3s2)c2nonc2c1[N+](=O)[O-],88.1%
5,CCCSC1=C(C#N)C(c2ccc(Cl)cc2Cl)CC(=O)N1 (stereo not given),87.4%
6,CN(C(=O)COC(=O)/C=C/c1ccc(Cl)c(Cl)c1)c1c(N)n(Cc2ccccc2)c(=O)[nH]c1=O,101%
7,C=CCOc1c(Br)cc(CNc2nccs2)cc1OC,80.1%
8,O=C(CCc1nnc(CCCc2ccccc2)o1)NCCCC1CCCC1,93.3%
9,COc1ccc(N/C=C(\C2OC(=O)c3ccccc32)[N+](=O)[O-])cc1 (stereo not given),103%
10,COc1ccc(N=N/C(=C\O)C(=O)c2cccs2)cc1,101%
11,Cc1nc(SCC(=O)Nc2ccc(OCc3ccccc3)cc2)n[nH]1,91.9%
12,C=CCc1cccc2cc(C(=O)OCC(=O)c3ccccc3)c(=O)oc12,104%
13,Cn1ccnc1C(=O)C1CCCN(Cc2cn[nH]c2-c2ccc(-c3ccccc3)cc2)C1 (stereo not given),86.1%
14,CC(=O)c1cccc(Nc2nc(-c3cccnc3)cs2)c1,81%
15,O=C(OCc1csc(Nc2ccccc2)n1)c1ccc(Cl)cc1,90.1%
16,O=C(/C=C/c1ccc([N+](=O)[O-])cc1)NC1CC2CCC1C2 (stereo not given),89%
17,CC(C)Oc1ccc(C(=O)N/N=C/c2ccc(-c3ccc(S(=O)(=O)Nc4ncccn4)cc3)o2)cc1,87%
18,O=C(c1ccc([N+](=O)[O-])s1)N1CCN(c2ccc(C(F)(F)F)cn2)CC1,90%
19,O=c1[nH]c(CN2CC=C(c3ccccc3)CC2)nc2cc(C(F)(F)F)ccc12,107%
20,CC(C)CNC(=S)NC(=O)c1csc([N+](=O)[O-])c1,96.9%
21,O=C(Nc1cc(C(F)(F)F)ccc1Cl)C(Sc1cccc[n+]1[O-])c1ccccc1 (stereo not given),85.9%
22,CC1(C)CC(=O)c2cc(C(=O)NNc3ccccc3)c(=O)n(-c3ccccc3)c2C1,96.8%

row,SMILES,viability
1,COc1ccc(NC(=O)CSc2nnc(-c3ccccn3)n2N)cc1Cl,92%
2,CSc1nn(-c2ccc(C(=O)OCC(=O)NC(=O)NC(C)C)cc2)c(=S)s1,86.6%
3,COc1cc2c(cc1OC)CN(CCC(=O)c1ccc(Br)cc1)CC2,96.2%
4,C#CCCc1cscc1/C=[N+](\[O-])c1ccc(C(=O)OCC)cc1,102%
5,Cn1cnnc1SCc1ccc(-c2ccc(Br)cc2)o1,92.6%
6,Cc1ccc(NC(=O)/C(Cl)=C\c2ccccc2)cc1,97.2%
7,CCc1ccc(/C=C2/C(=O)N(C)C(=S)N2CC(=O)OC)s1,99.8%
8,Oc1ccc(/C=N/n2c3ccccc3c3ccccc32)cc1,81.2%
9,Cc1ccc(N2C(=O)C(F)(F)C2c2ccccc2)cc1 (stereo not given),95.3%
10,COc1ccccc1N1CCN(/N=C/C(Cl)=C/c2ccccc2)CC1,84.9%
11,OCCN(/C=N/c1nc(-c2ccc(Br)cc2)cs1)CCO,91.9%
12,CCOC(=O)c1cc2cc3ccccc3cc2oc1=O,95.8%
13,CCOC(=O)c1cnc(SC2CCc3ccccc3C2=O)nc1N (stereo not given),89.5%
14,CC(Oc1cc2oc(=O)c3c(c2cc1Cl)CCCC3)C(=O)NCc1ccccn1 (stereo not given),81.3%
15,CCOC(=O)C1CCN(c2cc3c(cc2NC(=O)c2ccccc2Cl)n(C)c(=O)n3C)CC1,95.7%
16,CC1=NN(c2ccc(C)c(C)c2)C(=O)/C1=C\C=C\c1ccc([N+](=O)[O-])o1,96.5%
17,CCN(CC(=O)NCc1cccs1)C(=O)c1ccc([N+](=O)[O-])o1,87.3%
18,CC(C)=N/N=C1/NC(=O)C(Cc2ccccc2)S1 (stereo not given),98.5%
19,Cc1cc(Nc2ccccc2)c2c([N+](=O)[O-])ccc(C)c2n1,101%
20,Cc1ccc(N/N=C/C=C/c2ccco2)cc1,94.5%
21,O=c1c2cc(-c3ccccc3)sc2ncn1/N=C/c1ccco1,99.8%
22,CCOC(=O)c1nc2sc3c(c2c(=O)[nH]1)CCC(C)C3 (stereo not given),97.1%

row,SMILES,viability
1,CCOC(=O)CCCNC(=O)COC(=O)c1cc(Br)c(Br)s1,100%
2,CCOC(=O)CSc1nn(-c2ccccc2)c(=S)s1,97.1%
3,CCOC(=O)CSc1nnc(SCCN2C(=O)c3ccccc3C2=O)s1,104%
4,Cc1ccc2c(c1)C1C[N+](C)(CC(=O)c3ccc(Cl)cc3Cl)CCC1N2C(=O)c1ccc(F)cc1 (stereo not given),90%
5,COC(=O)COc1ccc(-c2ccccc2)cc1C=O,91.1%
6,CCCCCCCCSc1nnc(CSc2nc3nc(C)cc(C)n3n2)o1,93%
7,Cc1cc(C)c2cc(C(=O)Nc3ccc(C)c(F)c3)[nH]c2c1,97.5%
8,COC(=O)c1ccc(N/C(C)=C/C(=O)c2ccc(C)o2)cc1,95.1%
9,Cc1ccccc1NC(=O)Cc1nc(COC(=O)/C=C/c2ccccc2)cs1,87.3%
10,COC(=O)c1cc(/C=C/c2ccccc2)on1,103%
11,N#Cc1c(SCC(N)=O)nsc1SCc1ccccc1Cl,102%
12,O=C(CN1CCN(c2nc(-c3ccc(F)cc3)cs2)CC1)NCc1ccc2c(c1)OCO2,82.4%
13,CCCCOc1ccc(-c2nnn(C(C)C(=O)OCC)n2)cc1 (stereo not given),94.5%
14,Cc1cccc(N2CCN(CC(=O)Nc3nccs3)CC2)c1C,83.5%
15,CC1CCc2c(C(=O)Nc3nccs3)csc2C1 (stereo not given),90%
16,Nc1ccc2cc(Br)ccc2c1,89.6%
17,COC(=O)c1ccc(N/N=C/c2cc([N+](=O)[O-])cc(OC)c2O)cc1,92.8%
18,COC(=O)Cc1ccc(NC(=O)c2ccc(Br)o2)cc1,90.5%
19,CC1CCN(C(=O)c2ccc(-c3ccccc3Cl)o2)CC1,82.7%
20,CCOC(=O)CSCC(=O)N1CCC(Cc2ccccc2)CC1,96%
21,Cc1cccc(OCC(=O)NNC(=O)c2cc3ccccc3oc2=O)c1,94%
22,COc1ccc(OC(=O)c2cc3cc(Cl)ccc3oc2=O)cc1,106%
